Neddyl block – cullin neddylation inhibition; P61081+Q13564; TR-FRET cullin neddylation, biochemical; inhibition, % at 25 µM; hit rate 0.58% among 360,000; AID 651699; in the data active = inhibition above about 36%
Target sequence (P61081 whole entry, looked up): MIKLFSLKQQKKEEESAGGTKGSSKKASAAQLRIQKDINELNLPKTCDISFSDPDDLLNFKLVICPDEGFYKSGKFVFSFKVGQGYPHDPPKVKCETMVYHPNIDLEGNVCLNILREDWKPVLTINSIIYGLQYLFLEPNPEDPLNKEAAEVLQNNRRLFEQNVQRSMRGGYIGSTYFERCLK
Target sequence (Q13564 whole entry, looked up): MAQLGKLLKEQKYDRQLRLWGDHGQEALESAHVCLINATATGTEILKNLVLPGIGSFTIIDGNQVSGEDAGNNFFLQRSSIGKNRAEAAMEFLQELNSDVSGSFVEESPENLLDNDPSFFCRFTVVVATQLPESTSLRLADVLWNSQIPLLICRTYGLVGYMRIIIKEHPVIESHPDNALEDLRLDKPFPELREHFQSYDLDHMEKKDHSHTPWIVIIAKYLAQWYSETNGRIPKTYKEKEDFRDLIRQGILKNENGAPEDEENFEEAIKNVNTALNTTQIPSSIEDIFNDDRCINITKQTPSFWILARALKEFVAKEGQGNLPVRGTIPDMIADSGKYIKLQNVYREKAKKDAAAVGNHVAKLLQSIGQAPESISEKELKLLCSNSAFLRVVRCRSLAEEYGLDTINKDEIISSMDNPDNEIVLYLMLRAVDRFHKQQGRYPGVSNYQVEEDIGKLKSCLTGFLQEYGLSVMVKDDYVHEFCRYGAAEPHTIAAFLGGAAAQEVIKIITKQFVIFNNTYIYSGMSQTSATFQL
Rin1-Abl PPI inh – inhibitors of human Rin1-Abl protein interaction | TR-FRET Rin1/Abl binding, biochemical | AID 588664 | inhibition, % at 7.35 µM | hit rate 0.4% among 360,000; in the data active = inhibition above about 5%, passing the limit was not always enough
SUMO1-SIM PPI – modulators of human SUMO1-mediated protein-protein interactions | SUMO1 binding to a labelled peptide, TR-FRET, 1 h | inhibition, % at 20 µM | hit rate 0.33% among 360,000; in the data active = inhibition above about 37%
ATG4B inh – ATG4B (human) cysteine protease inhibition | inhibition, % at 8.33 µM | Q9Y4P1 | ATG4B cleavage of LC3-PLA2, NBD-HPC fluorescence, 1 h | hit rate 0.51% among 340,000; in the data active = inhibition above about 40%
Rin1 Abl conf – Rin1-Abl interaction inhibition confirmation | shares compounds with Rin1-Abl PPI inh | TR-FRET Rin1-Abl binding, purified proteins | inhibition, % at 7.35 µM | hit rate 49% among 1,300 | AID 602124
GFP quench – counter-screen for Rin1-Abl inhibitors: GFP fluorescence quenchers | hit rate 8.5% among 1,300 | inhibition, % at 6.75 µM | inhibitors/quenchers counterscreen | shares compounds with Rin1-Abl PPI inh;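 note: ABL1-eGFP fusion protein alone without its partner RIN1-SBP; 0% = protein with vehicle and 100% = wells lacking protein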
GFP quench DR – counter-screen for Rin1-Abl inhibitors: GFP quenchers, dose response; GFP fluorescence interference/quenching counterscreen; 230 tested, under 10 active; shares compounds with Rin1-Abl PPI inh; IC50, µM; AID 602182; call rule not given here;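 note: ABL1-eGFP fusion protein alone without its RIN1 binding partner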
Starred values were filed as active, the others as inactive. Shown are actives, neighbours in structure and some others; about 1.7% of the full set was active somewhere. Cut-off read from the data, not from the text of the source, unless noted: active = inhibition above about 6.5%; inactive = the rest.

How did COc1ccc(CCNC(=O)CSc2nc(C)nc3c2c(=O)n(C)c(=O)n3C)cc1OC do in these assays?
Neddyl block: -1.3; Rin1-Abl PPI inh: 20.5*; SUMO1-SIM PPI: 2.5; ATG4B inh: 0.4; Rin1 Abl conf: 21.3*; GFP quench: 1.3; GFP quench DR: >67.5

What do the screens show for `Cn1cc(SCC(=O)Nc2nc3ccccc3s2)c2ccccc21`?
Neddyl block: 1.7; Rin1-Abl PPI inh: 7.0*; SUMO1-SIM PPI: -1.5; ATG4B inh: -23.8; Rin1 Abl conf: -2.1; GFP quench: 2.1

What do the screens show for `CCCCn1c(SCC2CCCO2)nc2cc(S(N)(=O)=O)ccc21` (centres undefined)?
Neddyl block: 2.3; Rin1-Abl PPI inh: 5.9*; SUMO1-SIM PPI: 1.5; ATG4B inh: -9.4; Rin1 Abl conf: -0.4; GFP quench: -0.6

Results for CC(=O)Nc1ccc(NC(=O)c2cc(=O)c3ccccc3o2)cc1 ?
Neddyl block: -38.3; Rin1-Abl PPI inh: 0.1; SUMO1-SIM PPI: -17.8; ATG4B inh: -10.0

How did Oc1cccc(/C=N/Nc2nn3cnnc3c3ccccc23)c1 do in these assays?
Neddyl block: -8.2; Rin1-Abl PPI inh: -4.8; SUMO1-SIM PPI: 84.0*; ATG4B inh: -3.8

What do the screens show for `CC(CNC(=O)COC(=O)c1cccnc1Cl)c1ccccc1` (centres undefined)?
Neddyl block: 11.7; Rin1-Abl PPI inh: -0.1; SUMO1-SIM PPI: -1.7; ATG4B inh: -9.3

Results for CSc1ncnc2c1ncn2CCCNCCCN1CCCC1=O ?
Neddyl block: 13.7; Rin1-Abl PPI inh: 2.0; SUMO1-SIM PPI: 2.3

Results for Cc1ccc2cc3c(NC(=O)c4cccnc4)nn(C)c3nc2c1 ?
Neddyl block: 36.6; Rin1-Abl PPI inh: 6.0*; SUMO1-SIM PPI: -10.1; ATG4B inh: 1.2; Rin1 Abl conf: 21.2*; GFP quench: 0.5

Results for Cc1noc(C)c1S(=O)(=O)N(C)C[C@@H]1OCc2cnnn2CCCC(=O)N([C@@H](C)CO)C[C@H]1C ?
Neddyl block: -9.5; Rin1-Abl PPI inh: -4.0; SUMO1-SIM PPI: -2.9

Results for O=C(NCCc1ccc(Cl)cc1)C1CC(=O)N(C2CCCC2)C1 (centres undefined) ?
Neddyl block: -4.8; Rin1-Abl PPI inh: 15.3*; SUMO1-SIM PPI: 6.9; ATG4B inh: 1.6; Rin1 Abl conf: -1.5; GFP quench: 1.6

What do the screens show for `O=C(O)c1ccc(-n2cccc2/C=C2/SC(=O)N(CC(=O)N3CCCC3)C2=O)cc1`?
Neddyl block: -35.8; Rin1-Abl PPI inh: 0.3; SUMO1-SIM PPI: 80.9*; ATG4B inh: 11.5

How did COC(=O)CCC(=O)N1CCC(Oc2cccc(C(=O)NCc3ccccn3)c2)CC1 do in these assays?
Neddyl block: -3.6; Rin1-Abl PPI inh: -2.9; SUMO1-SIM PPI: -1.6

Results for Cc1ccccc1NC(=O)Nc1ccc(C(F)(F)F)cc1 ?
Neddyl block: 2.7; Rin1-Abl PPI inh: 9.0*; SUMO1-SIM PPI: -2.6; ATG4B inh: 2.5; Rin1 Abl conf: -1.3; GFP quench: 0.2

Results for CC1CC(C)CN(C(=O)COC(=O)COc2ccc(C#N)cc2)C1 (centres undefined) ?
Neddyl block: -9.2; Rin1-Abl PPI inh: 1.1; SUMO1-SIM PPI: -0.3; ATG4B inh: -1.8

What do the screens show for `CC(=O)Nc1cccc(-c2ccnc3c2CC(C(=O)NCc2cccc(Cl)c2)O3)c1` (centres undefined)?
Neddyl block: 11.8; Rin1-Abl PPI inh: 1.4; SUMO1-SIM PPI: 3.5

Results for CC1CC(=Cc2ccc([N+](=O)[O-])cc2)C(=O)O1 (centres undefined) ?
Neddyl block: -31.2; Rin1-Abl PPI inh: -4.2; SUMO1-SIM PPI: -39.7; ATG4B inh: -4.5

What do the screens show for `CCC1(CC)C(=O)C2=C3C1[C@H](C(=O)OC)C=C(C(=O)OC)C[C@H]3n1c(=O)n(-c3ccccc3)c(=O)n1[C@H]2C` (some centres undefined)?
Neddyl block: -20.4; Rin1-Abl PPI inh: 24.0*; SUMO1-SIM PPI: -0.8; ATG4B inh: -4.4; Rin1 Abl conf: 22.6*; GFP quench: 2.1; GFP quench DR: >67.5

What do the screens show for `Oc1c(C=C2N=c3ccccc3=N2)sc(=S)n1-c1ccccc1`?
Neddyl block: -3.4; Rin1-Abl PPI inh: 0.9; SUMO1-SIM PPI: -1.0; ATG4B inh: -8.8

How did Nc1ncnc2c1ncn2[C@@H]1O[C@H](C(=O)N[C@H](CO)Cc2ccc(O)cc2)[C@@H](O)[C@H]1O do in these assays?
Neddyl block: -0.7; Rin1-Abl PPI inh: -1.8; SUMO1-SIM PPI: 3.4

What do the screens show for `O=C(NCCC(F)(F)F)C1Cc2c(-c3ccccc3Oc3ccccc3)ccnc2O1` (centres undefined)?
Neddyl block: -2.1; Rin1-Abl PPI inh: 0.9; SUMO1-SIM PPI: 2.0

How did CCc1ccccc1NC(=O)CN(C)C(=O)COC(=O)c1c(Cl)cccc1Cl do in these assays?
Neddyl block: 9.0; Rin1-Abl PPI inh: 4.6; SUMO1-SIM PPI: 7.5; ATG4B inh: -10.8

Results for Cc1ccc(C(=O)C(C)N2C(=O)NC(C)(c3ccccc3)C2=O)cc1 (centres undefined) ?
Neddyl block: -3.1; Rin1-Abl PPI inh: 7.1*; SUMO1-SIM PPI: 26.3; ATG4B inh: 10.6; Rin1 Abl conf: -1.5; GFP quench: 0.7

How did O=C(O)c1ccc(CSc2nnc(-c3cccnc3)n2-c2ccc(Br)cc2)cc1 do in these assays?
Neddyl block: 12.8; Rin1-Abl PPI inh: 20.8*; SUMO1-SIM PPI: 1.1; ATG4B inh: 3.6; Rin1 Abl conf: 32.9*; GFP quench: -0.1; GFP quench DR: >67.5

How did COc1ccc(-c2oc3c(c2C#CC2(O)CCCCC2)C(OC)CCC3)cc1 (centres undefined) do in these assays?
SUMO1-SIM PPI: -0.8

How did CCCCNC(=O)C1(C)CCN1Cc1cc(C)ccc1C (centres undefined) do in these assays?
Neddyl block: 5.1; Rin1-Abl PPI inh: -0.6; SUMO1-SIM PPI: 1.1

Results for CSc1ccc(CN2C(=O)C(F)(F)Oc3c(C(C)=O)cccc32)cc1 ?
Neddyl block: -1.3; Rin1-Abl PPI inh: -1.0; SUMO1-SIM PPI: 5.9

Results for COCCn1c(SCC(=O)Nc2ccc3c(c2)OCCO3)nc2ccccc2c1=O ?
Neddyl block: -0.5; Rin1-Abl PPI inh: 7.0*; SUMO1-SIM PPI: 4.3; Rin1 Abl conf: -1.1; GFP quench: -0.8

Results for CCOc1ccc(/C=N/Nc2cc(N3CCOCC3)ncn2)c(O)c1 ?
Neddyl block: -0.6; Rin1-Abl PPI inh: 8.3*; SUMO1-SIM PPI: -0.8; Rin1 Abl conf: 1.7; GFP quench: 1.7

Bioassay records as filed in PubChem.
